# In ChEMBL document CHEMBL4808148, “HDAC6 screening dataset using tau-based substrate in an enzymatic assay yields selective inhibitors and activators” (2021):
# Screen size: about 5,600 compounds; about 390 (7%) showed an effect of 50% or more. The sample as a whole holds a higher share of strong results than the screen did. Positions of bridges follow the written chain, without caps; N, C: chain ends. Non-standard residues stand in square brackets, D forms with d. Residues, ends and D or L forms follow the SMILES beside them. hArg = N=C(N)NCCCC[C@H](N)C(=O)O; Mpa = O=C(O)CCS
# Target: T1, Protein deacetylase HDAC6 (Homo sapiens) (UniProt Q9UBN7)
# T1 sequence (whole entry): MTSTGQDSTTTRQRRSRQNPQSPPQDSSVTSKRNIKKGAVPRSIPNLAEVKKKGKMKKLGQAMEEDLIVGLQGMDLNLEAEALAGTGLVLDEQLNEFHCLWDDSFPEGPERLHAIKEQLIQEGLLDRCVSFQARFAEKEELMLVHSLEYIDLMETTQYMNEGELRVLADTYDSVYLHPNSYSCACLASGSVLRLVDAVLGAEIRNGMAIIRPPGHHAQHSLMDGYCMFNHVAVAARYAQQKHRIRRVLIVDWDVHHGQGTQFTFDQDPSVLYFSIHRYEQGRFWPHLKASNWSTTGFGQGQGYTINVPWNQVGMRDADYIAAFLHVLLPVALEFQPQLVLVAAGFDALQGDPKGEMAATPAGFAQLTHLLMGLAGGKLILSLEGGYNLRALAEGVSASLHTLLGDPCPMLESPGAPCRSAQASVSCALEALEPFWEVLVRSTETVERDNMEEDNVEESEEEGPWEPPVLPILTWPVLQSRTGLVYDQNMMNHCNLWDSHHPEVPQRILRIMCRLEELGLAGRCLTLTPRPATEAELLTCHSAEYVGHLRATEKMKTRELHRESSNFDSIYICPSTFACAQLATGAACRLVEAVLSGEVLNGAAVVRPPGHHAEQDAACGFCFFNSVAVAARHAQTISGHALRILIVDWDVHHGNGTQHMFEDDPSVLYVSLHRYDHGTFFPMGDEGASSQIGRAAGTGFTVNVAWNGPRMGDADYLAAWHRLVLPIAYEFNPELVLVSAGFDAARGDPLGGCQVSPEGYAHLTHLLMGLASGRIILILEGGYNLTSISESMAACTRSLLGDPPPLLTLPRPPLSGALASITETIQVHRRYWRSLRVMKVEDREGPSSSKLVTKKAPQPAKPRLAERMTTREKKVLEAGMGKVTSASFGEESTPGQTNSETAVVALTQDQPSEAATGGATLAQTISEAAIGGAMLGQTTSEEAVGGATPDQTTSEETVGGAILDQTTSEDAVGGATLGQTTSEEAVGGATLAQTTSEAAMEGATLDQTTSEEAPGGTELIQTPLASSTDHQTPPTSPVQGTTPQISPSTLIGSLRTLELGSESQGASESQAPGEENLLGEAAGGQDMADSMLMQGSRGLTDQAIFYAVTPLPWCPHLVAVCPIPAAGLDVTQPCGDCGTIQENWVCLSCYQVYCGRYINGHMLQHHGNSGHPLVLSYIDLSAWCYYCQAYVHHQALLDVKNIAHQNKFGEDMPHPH
# Details: at 10 µM
row,SMILES,inhibition [%]
1,CCOC(=O)c1ccc(OCCC2CCN(c3ccc(C)nn3)CC2)cc1,19.2
2,CCOC1O[C@H]([C@@H](COCc2ccccc2)OCc2ccccc2)[C@H](OCc2ccccc2)[C@H]1O (stereo partly drawn),29.1
3,COc1ccc(-c2cc(=O)c3c(O)cc(O[C@@H]4O[C@H](CO[C@@H]5O[C@@H](C)[C@H](O)[C@@H](O)[C@H]5O)[C@@H](O)[C@H](O)[C@H]4O)cc3o2)cc1O,30.2
4,CN1c2c([nH]c(N)nc2=O)NC[C@@H]1CNc1ccc(C(=O)N[C@@H](CCC(=O)O)C(=O)O)cc1,11.1
5,O=C(O)CC(O)C(=O)O (stereo not drawn),3.05
6,C/C(=N\N=C(/S)N/N=C(\S)Nc1ccccc1Cl)c1ccccn1,41.4
7,CCCCN1CCCC1CNC(=O)c1cc(C#N)c2ccccc2c1OC (stereo not drawn),6.77
8,CC(C)c1c(NC(=O)Nc2ccc(Cl)cc2)c(=O)n(-c2ccccc2)n1C,-4.84
9,Cc1ccc(NC2=CC(=O)c3sc(C)nc3C2=O)cc1,53.2
10,Nc1ccc2ncnc(NCCc3ccc(Oc4ccccc4)cc3)c2c1,58
11,Cc1cc(C)c(N)c(C#Cc2cccc(F)c2)n1,103
12,CCn1c(=O)/c(=C2\Sc3ccccc3N2C)s/c1=C\c1cccc[n+]1CC,3.58
13,N=C(N)NCCCC(NC(=O)C1CCCN1C(=O)C1CSSCCC(=O)NC(Cc2ccc(O)cc2)C(=O)NC(Cc2ccccc2)C(=O)NC(CCC(N)=O)C(=O)NC(CC(N)=O)C(=O)N1)C(=O)NCC(N)=O (stereo not drawn),12.1
14,CN(C)CCOc1cc(-c2cn[nH]c2)ccc1NC(=O)C1COc2ccccc2O1 (stereo not drawn),55.4
15,CCOC(=O)c1cc2ccc(O)cc2oc1=O,55.9
16,CCCCCCCC[N+](C)(C)Cc1ccccc1,-8.69
17,COc1cc2c(cc1OCCCN1CCCC1)N=C(N)C21CCC1,-4.1
18,O=C(Nc1cc2cc[nH]c2cn1)c1ccccc1,105
19,COc1ccccc1N1CCN(CCCCNC(=O)c2ccc(-c3ccc(C(C)=O)cc3)cc2)CC1,1.38
20,COc1ccc2[nH]c(-c3ccccc3)c(CCNC(C)=O)c2c1,9.99
21,c1ccc(-c2n[nH]cc2-c2ccnc3ccccc23)nc1,-5.98
22,[K+],17.5
23,Cc1cc(Cn2cnc3c2C[C@@H](C(=O)O)N(C(=O)C(c2ccccc2)c2ccccc2)C3)ccc1N(C)C,17.5
24,O=C(CCCCCN1C(=O)c2cccc3cccc(c23)C1=O)NO,100
25,Nc1nc2ccc(OC(F)(F)F)cc2s1,72.9

row,SMILES,inhibition [%]
1,COc1ccc(CC2NCCc3c2[nH]c2ccc(C)cc32)c(Cl)c1OC (stereo not drawn),-1.23
2,CC(C)C[C@@H](C(=O)N[C@@H](Cc1ccc(OCc2ccccc2)cc1)C(=O)NC(C)(C)C)N(C)Cc1ccc(C(C)(C)C)cc1,10.7
3,CC(C)C[C@H](NC(=O)N1CCCCCC1)C(=O)N[C@H](Cc1cn(C)c2ccccc12)C(=O)N[C@H](Cc1ccccn1)C(=O)O,-8.82
4,O=C1c2ccccc2-n2c1nc1ccccc1c2=O,104
5,O=C(O)c1cc2occc2[nH]1,21.7
6,Cc1nnsc1C(=O)Nc1ccc(-n2nc(C(F)(F)F)cc2C(F)(F)F)cc1,8.76
7,CC(=O)Nc1ccc(C(=O)Nc2ccccc2N)cc1,-0.35
8,N=C(N)S/C=C\C(=O)O,6.84
9,O=C(/C=C/c1c(C(=O)O)[nH]c2cc(Cl)cc(Cl)c12)Nc1ccccc1,27.4
10,N#C/C(=C\c1ccc(O)c(O)c1)C(=O)OCCc1cccs1,40.4
11,Clc1ccc2c(c1)N=C(N1CCNCC1)c1ccccc1N2,0.45
12,CC(C)=CCC[C@](C)(O)[C@H]1CC[C@]2(C)[C@@H]1[C@H](O)C[C@@H]1[C@@]3(C)CC[C@H](O[C@@H]4O[C@H](CO)[C@@H](O)[C@H](O)[C@H]4O[C@@H]4O[C@H](CO)[C@@H](O)[C@H](O)[C@H]4O)C(C)(C)[C@@H]3CC[C@]12C,11.5
13,CNC(=O)c1ccc2c(c1)NC(=O)/C2=C(\Nc1cccc(CN(C)C)c1)c1ccccc1,23.6
14,O=C(CN1CCNCC1)NC1CCCCC1,18.3
15,CCCCC/C=C\C=C/CCCCCCCCC(=O)O,13.9
16,NC(=O)c1cccc(-c2cc(Nc3ccc(OC(F)(F)F)cc3)ncn2)c1,-8.36
17,Cc1cccc(CCN2CCC(C(=O)c3ccc(NS(C)(=O)=O)cc3)CC2)n1,25.6
18,CC/C=C(\C(=O)N[C@@H]1C(=O)N2C(C(=O)OCOC(=O)C(C)(C)C)=C(COC(N)=O)CS[C@H]12)c1csc(N)n1,4.66
19,N=C(N)NCCCC[C@@H]1NC(=O)CCSSC[C@@H](C(N)=O)NC(=O)[C@@H]2CCCN2C(=O)[C@H](Cc2c[nH]c3ccccc23)NC(=O)[C@H](CC(=O)O)NC(=O)CNC1=O ([Mpa][hArg]GDWPC-NH2; disulfide 1-7),6.3
20,O=C(Nc1ccc2[nH]ccc2c1)c1ccccc1,89.7
21,O=C(c1ccc(C(=O)N2CCC(N3CCCC3)CC2)c(Nc2ccccc2)c1)N1CCC(N2CCCC2)CC1,28.5
22,COc1cc(OC)cc(N(CCNC(C)C)c2ccc3ncc(-c4cnn(C)c4)nc3c2)c1,-0.23
23,CN(C)Cc1c(C(=O)NCCOc2ccc(C(=O)NO)cc2)oc2ccccc12,102
24,Nc1nccc(/C=C/c2ccccc2)n1,99.6
25,COc1cc(C(=O)NCC2(N(C)C)CCCC2)cc(OC)c1OCc1ccccc1,0.96

row,SMILES,inhibition [%]
1,CCc1nc(-c2cccc(C)c2)c(-c2ccnc(NC(=O)c3ccccc3)c2)s1,15.3
2,COc1cc(N)cn[n+]1-c1ccccc1,15.3
3,CCS(=O)(=O)CCn1c([N+](=O)[O-])cnc1C,-4.7
4,CC(O)C(N)C(=O)O (stereo not drawn),8.96
5,Cc1onc(-c2c(Cl)cccc2Cl)c1C(=O)N[C@@H]1C(=O)N([C@@H](C(=O)O)C(C)(C)C)[C@@H]1S,-9.26
6,NCC(O)(CS(=O)(=O)O)c1ccc(Cl)cc1 (stereo not drawn),-2.67
7,COc1nccnc1NS(=O)(=O)c1ccc(N)cc1,34.6
8,C[C@]12CCC(=O)C=C1CC[C@@H]1[C@@H]2[C@@H](O)C[C@@]2(C)[C@H]1CC[C@]2(O)C(=O)CO,12
9,O=c1[nH]cnc2c1cnn2[C@@H]1O[C@H](CO)[C@@H](O)[C@H]1O,20.8
10,O=C1c2cccc(O)c2C(=O)c2c(O)cccc21,55.5
11,Cc1ccc(C)c(OCCCC(C)(C)C(=O)O)c1,7.2
12,c1ccc(Oc2cccnc2)cc1,10.2
13,C[C@H](NCc1ccc(OCc2ccccc2F)cc1)C(N)=O,69.4
14,C#CC1(O)CC[C@H]2[C@@H]3CCC4=CC(=O)CC[C@@H]4[C@H]3CC[C@@]21CC (stereo partly drawn),41
15,O=C(O)CNC(=O)c1nc(Cl)c2ccccc2c1O,-6.14
16,Cn1cc(C2=C(c3ccc(Cl)cc3Cl)C(=O)NC2=O)c2ccccc21,-5.95
17,CC(=O)SCC(Cc1ccccc1)C(=O)NCC(=O)OCc1ccccc1 (stereo not drawn),3.61
18,O=C(/C=C/c1ccc2c(c1)OCO2)N1CCCCC1,97.2
19,C/C=C(/C(=C/C)c1ccc(O)cc1)c1ccc(O)cc1,0.77
20,CC1CCC(NC(=O)N(CCCl)N=O)CC1 (stereo not drawn),48.2
21,Oc1cccc(-c2c3nc(c(-c4cccc(O)c4)c4ccc([nH]4)c(-c4cccc(O)c4)c4nc(c(-c5cccc(O)c5)c5ccc2[nH]5)CC4)C=C3)c1,36.9
22,CCOC(=O)C1=CCCC[C@H]1S(=O)(=O)Nc1ccc(F)cc1Cl,-6.94
23,O=c1c2ccccc2nc2n1CCCCC2,111
24,COc1ccc(-c2cc(=O)c3c(O)c(OC)c(O)cc3o2)cc1OC,85.7
25,C[C@H]1CC[C@@]2(OC1)O[C@H]1C[C@H]3[C@@H]4CC[C@@H]5C[C@@H](O)CC[C@]5(C)[C@H]4CC[C@]3(C)[C@H]1[C@@H]2C,5.04

row,SMILES,inhibition [%]
1,O=C1CC2(CCCC2)CC(=O)N1CCNCC1COc2ccccc2O1 (stereo not drawn),5.51
2,N#Cc1cc(F)cc(-c2nc(-c3ccc(F)cn3)no2)c1,83.6
3,O=C(CN1C2=NCCN2c2ccccc21)c1ccc(-c2ccccc2)cc1,11.4
4,CN(C)CCC=C1c2ccccc2C=Cc2ccccc21,63.9
5,C[N+](C)(C)NCCC(=O)[O-],17.8
6,O=C(O)/C=C/c1ccc(O)c(O)c1,-8.03
7,C=C[C@@](C)(/C=C/c1ccc(O)cc1)CCC=C(C)C,38.3
8,COc1cccc(CN(C(=O)CC(C)(C)C)[C@H]2C[C@@H](C(=O)N3CCNCC3)N(Cc3ccc4c(c3)OCO4)C2)c1,2.2
9,OCCN1CCN(CC/C=C2/c3ccccc3Sc3ccc(Cl)cc32)CC1,89.6
10,CCC(=O)OCC(=O)C1(OC(=O)CC)C(C)CC2C3CCC4=CC(=O)C=CC4(C)C3(Cl)C(O)CC21C (stereo not drawn),5.48
11,CN(Cc1ccccc1)C(=O)[C@H](Cc1ccc2ccccc2c1)NC(=O)[C@@H]1C[C@@H](O)CN1C(=O)c1cn(C)c2ccccc12,84.1
12,COc1cccc([C@H](O)C2CCN(CCc3ccc(F)cc3)CC2)c1OC,-1.53
13,N[C@H](CSC(c1ccccc1)(c1ccccc1)c1ccccc1)C(=O)O,-3.09
14,O=S(=O)(N[C@H]1CC[C@@](c2cc(F)ccc2F)(S(=O)(=O)c2ccc(Cl)cc2)CC1)C(F)(F)F,19.5
15,COc1cc(C[C@@H]2NCCc3cc(O)c(O)cc32)cc(OC)c1OC,3.77
16,CC(C(=O)O)c1ccc2c(c1)CC(=O)c1ccccc1S2 (stereo not drawn),-3.14
17,Cc1noc(NS(=O)(=O)c2cccc3c(N(C)C)cccc23)c1C,29.9
18,Cc1cc(=O)oc2cc(O)ccc12,35.6
19,CCNCCCNCCCCNCCCNCC,4.88
20,CCCCCC(O)c1cccc(OCc2ccc3ccccc3n2)c1 (stereo not drawn),70.6
21,O=C(Nc1c[nH]nc1-c1nc2ccc(CN3CCOCC3)cc2[nH]1)NC1CC1,32.3
22,C[C@@H]1O[C@@H](O[C@H]2[C@H](Oc3cc(O)c4c(c3)O[C@H](c3ccc(O)cc3)CC4=O)O[C@H](CO)[C@@H](O)[C@@H]2O)[C@H](O)[C@H](O)[C@H]1O,11.8
23,C[C@@H]([C@H](C)O)[C@H](N)C(=O)O,-7.36
